Data on eight compounds can be found in PubChem BioAssay.

Calls of active or inactive are those of the source.

Experiment [1] is described as follows: optical density shifts of acrAB sulA E. coli – strain DRC41, OD650, 48 h, E. coli filamentation inducer project, primary screen (AID 1152).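 Further: E. coli MC1000 strain DRC41 lacking acrAB efflux pump and sulA.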 The settings on record: higher = more signal, called active from +8 up or from −8 down.
Experiment [2] in a line: probe aLefty1 binding on compound microarray – biochemical, small-molecule microarray, 635/667 nm fluorescence, primary screen (AID 1153).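 Further: score merges spot fluorescence with signal-to-noise ratio from the scanned slide images.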 Conditions: higher = more signal.
Experiment [3] is described as follows: plasmodial surface anion channel blockers, osmotic lysis – cell-based, P. falciparum Indochina, OD700, 1 h, primary screen (AID 1154). The settings on record: P. falciparum Indochina infected RBC osmotic lysis, higher = more signal, called active from +8 up or from −8 down.
The nature of experiment [4]: plasmodial surface anion channel blockers, osmotic lysis – cell-based, P. falciparum Indochina, OD700, 2 h, primary screen (AID 1155).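 Further: lysis reports solute entry through the parasite surface anion channel PSAC.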 Conditions: P. falciparum Indochina infected erythrocytes, higher = more signal, called active from +8 up or from −8 down.
Experiment [5] can be described thus: changes in parasitized red cell lysis, either direction – P. falciparum Indochina, OD700, 3 h, PSAC antagonist project, primary screen (AID 1156). Conditions: P. falciparum-infected erythrocytes, osmotic lysis, higher = more signal, called active from +8 up or from −8 down.
Experiment [6] can be described thus: plasmodial surface anion channel blockers, osmotic lysis – cell-based, P. falciparum Indochina, OD700, 18 h, primary screen (AID 1157). The settings on record: P. falciparum Indochina infected erythrocytes, osmotic lysis OD700, 18 h; higher = more signal, called active from +8 up or from −8 down.
Experiment [7] can be described thus: S6 kinase pathway phospho-S6 level changes – cell-based, A549, cytoblot, luminescence, serum-stimulated, primary screen (AID 1158).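 Further: serum-stimulated A549 lung adenocarcinoma cells; signal is phosphorylated S6 detected by cytoblot immunostaining with HRP secondary.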 The settings on record: 5 h, higher = more signal.
The target of experiment [8] is NADPH oxidase 2 (Homo sapiens) (UniProt P04839). The experiment in a line: compounds shifting NOX2 Amplex Red fluorescence – cell-based, HEK293-NOX2, PMA-stimulated, NOX inhibitor project, primary screen (AID 1159). Further: test concentration not given here. The settings on record: 45 min, higher = more signal, called active from +8 up or from −8 down.
Experiment [9] concerns the target NADPH oxidase 4 (Homo sapiens) (UniProt Q9NPH5). The experiment in a line: compounds shifting NOX4 Amplex Red fluorescence – cell-based, HEK293-NOX4, tetracycline-induced, NOX inhibitor project, primary screen (AID 1160). Conditions: HEK293-NOX4, Amplex Red H2O2 fluorescence, 45 min; higher = more signal, called active from +8 up or from −8 down.
Experiment [10] concerns the target NADPH oxidase 5 (Homo sapiens) (UniProt Q96PH1). The experiment in a line: compounds shifting NOX5 Amplex Red fluorescence – cell-based, HEK293-NOX5, NOX inhibitor project, primary screen (AID 1161). Conditions: HEK293-NOX5, ionomycin, 45 min, higher = more signal.
Experiment [11] is described as follows: compound effects on lung adenocarcinoma cell viability – A549, calcein-AM fluorescence, 48 h, basal, profiling panel (AID 1162). Further: test concentration not given here. Conditions: higher = more signal.
Experiment [12] is described as follows: compound effects on differentiated 3T3-L1 adipocyte viability – cell-based, 3T3-L1 adipocytes, calcein-AM fluorescence, 48 h, basal, profiling panel (AID 1163). Further: test concentration not given here. The settings on record: 3T3-L1 adipocytes viability, higher = more signal.
The nature of experiment [13]: compound effects on hepatocellular carcinoma cell viability – HepG2, calcein-AM fluorescence, 48 h, basal, profiling panel (AID 1164). Further: test concentration not given here. The settings on record: higher = more signal.
A short description of experiment [14]: compound effects on multiple myeloma cell viability – MM1S, calcein-AM fluorescence, 48 h, basal, profiling panel (AID 1165). Further: test concentration not given here. Conditions: higher = more signal.
Experiment [15] can be described thus: calcein-AM signal in unstimulated myeloma cells – cell-based, calcein-AM fluorescence, 48 h, PK04 Diversity Set, profiling panel (AID 1166).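 Further: cells grown under basal conditions without added stimulus; test concentration not given here.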 Conditions: RPMI8226 myeloma viability, higher = more signal.
A short description of experiment [16]: JC-1 mitochondrial signal, unstimulated HepG2 cells – cell-based, JC-1 fluorescence, 24 h, 100 nL compound, profiling panel (AID 1167). Further: test concentration not given here. Conditions: HepG2 mitochondrial potential, higher = more signal.
A short description of experiment [17]: JC-1 mitochondrial signal, unstimulated adipocytes – cell-based, JC-1 fluorescence, 3T3-L1 adipocytes, 24 h, 100 nL compound, profiling panel (AID 1168). Further: test concentration not given here. Conditions: JC-1 mitochondrial fluorescence, higher = more signal, called active from +8 up or from −8 down.
A short description of experiment [18]: JC-1 mitochondrial signal, unstimulated myeloma cells – cell-based, JC-1 fluorescence, RPMI8226, 24 h, 100 nL compound, profiling panel (AID 1169). Further: test concentration not given here. The settings on record: JC-1 mitochondrial potential fluorescence, higher = more signal.
Experiment [19] is described as follows: JC-1 mitochondrial signal, unstimulated MM1S myeloma – cell-based, JC-1 fluorescence, 24 h, 100 nL compound, profiling panel (AID 1170). Further: test concentration not given here. Conditions: MM1S mitochondrial potential, higher = more signal.
The nature of experiment [20]: resazurin metabolic signal in A549 cells – cell-based, resazurin fluorescence, 24 h, PK04 Diversity Set, profiling panel (AID 1171). Further: test concentration not given here. Conditions: A549 viability, higher = more signal, called active from +8 up or from −8 down. (The colour change of resazurin is a common sign of viable cells or microbes.)

Chain of NADPH oxidase 2 (Homo sapiens) (P04839 whole entry, looked up): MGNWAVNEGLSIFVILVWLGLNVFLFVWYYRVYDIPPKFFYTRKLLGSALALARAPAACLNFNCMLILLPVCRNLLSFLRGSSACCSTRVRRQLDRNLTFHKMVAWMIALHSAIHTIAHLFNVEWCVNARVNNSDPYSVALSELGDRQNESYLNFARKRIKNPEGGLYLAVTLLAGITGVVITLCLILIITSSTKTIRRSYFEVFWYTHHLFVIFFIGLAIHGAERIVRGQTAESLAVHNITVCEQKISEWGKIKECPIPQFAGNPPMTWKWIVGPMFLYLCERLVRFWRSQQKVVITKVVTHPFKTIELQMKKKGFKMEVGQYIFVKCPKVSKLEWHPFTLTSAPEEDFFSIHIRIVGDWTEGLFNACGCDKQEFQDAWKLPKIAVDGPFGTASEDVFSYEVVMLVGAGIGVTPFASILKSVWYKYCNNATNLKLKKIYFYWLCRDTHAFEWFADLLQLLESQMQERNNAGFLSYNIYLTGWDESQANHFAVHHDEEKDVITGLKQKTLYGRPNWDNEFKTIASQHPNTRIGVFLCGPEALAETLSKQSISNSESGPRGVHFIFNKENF
Chain of NADPH oxidase 5 (Homo sapiens) (Q96PH1 whole entry, looked up): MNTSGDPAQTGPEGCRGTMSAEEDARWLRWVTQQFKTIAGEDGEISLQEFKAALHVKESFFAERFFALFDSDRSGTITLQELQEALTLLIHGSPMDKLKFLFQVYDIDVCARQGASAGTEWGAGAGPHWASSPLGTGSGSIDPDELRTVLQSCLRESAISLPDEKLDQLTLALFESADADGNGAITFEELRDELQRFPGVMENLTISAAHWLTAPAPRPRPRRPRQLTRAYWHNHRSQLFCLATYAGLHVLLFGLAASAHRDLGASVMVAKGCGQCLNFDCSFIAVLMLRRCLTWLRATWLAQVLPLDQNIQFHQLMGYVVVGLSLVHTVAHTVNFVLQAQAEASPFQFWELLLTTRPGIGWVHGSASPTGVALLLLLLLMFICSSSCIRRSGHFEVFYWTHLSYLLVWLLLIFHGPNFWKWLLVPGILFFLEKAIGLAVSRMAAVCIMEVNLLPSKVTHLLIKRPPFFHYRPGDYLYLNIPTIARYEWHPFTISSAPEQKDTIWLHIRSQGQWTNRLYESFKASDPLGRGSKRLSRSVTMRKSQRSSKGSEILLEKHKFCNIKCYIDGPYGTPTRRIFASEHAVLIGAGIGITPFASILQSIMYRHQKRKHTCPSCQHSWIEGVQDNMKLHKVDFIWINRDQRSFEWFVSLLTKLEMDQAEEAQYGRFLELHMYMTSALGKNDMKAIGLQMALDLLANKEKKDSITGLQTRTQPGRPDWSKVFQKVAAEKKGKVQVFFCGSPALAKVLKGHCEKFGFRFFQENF
Chain of NADPH oxidase 4 (Homo sapiens) (Q9NPH5 whole entry, looked up): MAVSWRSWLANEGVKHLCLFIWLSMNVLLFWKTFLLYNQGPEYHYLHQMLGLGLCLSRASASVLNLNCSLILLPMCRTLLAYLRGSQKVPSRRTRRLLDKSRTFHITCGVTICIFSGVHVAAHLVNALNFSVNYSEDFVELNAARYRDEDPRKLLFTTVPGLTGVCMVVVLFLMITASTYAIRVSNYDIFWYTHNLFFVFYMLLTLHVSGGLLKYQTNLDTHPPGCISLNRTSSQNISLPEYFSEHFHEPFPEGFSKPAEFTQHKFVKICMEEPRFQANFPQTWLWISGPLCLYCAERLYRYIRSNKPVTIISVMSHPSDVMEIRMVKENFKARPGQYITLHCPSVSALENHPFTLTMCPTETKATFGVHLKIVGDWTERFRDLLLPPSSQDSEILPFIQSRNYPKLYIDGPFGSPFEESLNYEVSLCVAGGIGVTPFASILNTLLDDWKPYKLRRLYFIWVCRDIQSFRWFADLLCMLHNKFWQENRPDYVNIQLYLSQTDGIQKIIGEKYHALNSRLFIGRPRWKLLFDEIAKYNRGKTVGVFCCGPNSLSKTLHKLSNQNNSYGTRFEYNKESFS

On to `CN(C)CCCC[C@@H]1NC(=O)[C@@H]2C[C@H](C(=O)NCc3ccc(F)cc3)[C@H](c3ccc(O)cc3)N2C1=O`, for which the z-score in [1] is -0.876 (inactive); in [3], 1.98 (inactive); in [4], 0.947 (inactive); in [5] it was -1.62 (inactive); in [6], 0.35 (inactive); in [7] it was 0.359. Moreover, the z-score in [8] was 0.391 (inactive); in experiment [9], -0.25 (inactive); in experiment [10], 0.714; in experiment [11] it was -0.467; in experiment [12], -0.904; in experiment [13], 0.263. For the same compound, the z-score in experiment [14] was 0.135; in experiment [15], -0.0865; in [16] it was 0.393; in experiment [17], -0.0839 (inactive); in experiment [18], -0.963; in [19], -0.187. Further, the z-score in [20] was -0.454 (inactive). This compound also returned a composite z-score in experiment [2] of -0.0501.
For `CN(C)CCCC[C@@H]1NC(=O)[C@H]2C[C@@H](C(=O)O)[C@@H](c3cccc(OCCO)c3)N2C1=O`, the z-score in [1] was 0.0804 (inactive); in [3], 7.58 (inactive); in [4], 0.945 (inactive); in experiment [5], -5.21 (inactive); in [6], 0.424 (inactive); in experiment [7], 0.479. The z-score in experiment [8] was -2.73 (inactive); in experiment [9] it was -3.04 (inactive); in experiment [10], -1.4; in experiment [11] it was -0.17; in [12], 0.174; in experiment [13] it was 0.41. Also, the z-score in experiment [14] was -3.21; in experiment [15], 0.584; in experiment [16], 0.773; in experiment [17], -0.829 (inactive); in experiment [18], -0.786; in [19], -0.713. In experiment [20], the z-score was 0.618 (inactive). This compound returned a composite z-score in experiment [2] of 0.393.
Regarding `COc1ccc([Si](C)(C)[C@H]2[C@H](CCn3cc([C@H](O)c4ccccc4)nn3)O[C@@]3(C(=O)N(c4ccccc4)c4ccccc43)[C@@H]2C)cc1`, the z-score was 1.13 (inactive) in experiment [1]; 6.6 (inactive) in [3]; 1.67 (inactive) in experiment [4]; 0.56 (inactive) in experiment [5]; 1.23 (inactive) in experiment [6]; 0.448 in experiment [7]. The z-score in [8] was 1.47 (inactive); in experiment [9], 1.3 (inactive); in [10], 1.33; in experiment [11], -0.13; in experiment [12], 0.885; in [13], -1.31. The z-score is -0.54 in [14]; -3.18 in experiment [15]; 1.63 in [16]; 0.291 (inactive) in experiment [17]; -0.932 in experiment [18]; -0.794 in experiment [19]. Further, the z-score in experiment [20] was -0.853 (inactive). In [2], the composite z-score was 0.0004.
In the case of `COC(=O)[C@@H]1N=C(c2ccc(OCCCO)cc2)O[C@@H]1c1ccccc1CN=[N+]=[N-]`, the z-score is 0.664 (inactive) in [1]; 25 (active) in experiment [3]; 9.39 (active) in experiment [4]; -0.5 (inactive) in experiment [5]; 1.33 (inactive) in experiment [6]; -0.239 in [7]. In addition, the z-score in experiment [8] was -0.817 (inactive); in experiment [9] it was 0.827 (inactive); in experiment [10], 0.0949; in experiment [11], 0.432; in [12] it was -0.446; in experiment [13], -0.198. For the same compound, the z-score was -0.329 in experiment [14]; -0.717 in experiment [15]; -1.07 in experiment [16]; 1.43 (inactive) in experiment [17]; -0.16 in [18]; -0.741 in experiment [19]. Further, the z-score in experiment [20] is 1.07 (inactive). Further, the composite z-score in experiment [2] is 0.881.
`CC(C)=CCN(C(=O)C#Cc1ccccc1)[C@H](CO)c1ccccc1`: the z-score in [1] was -4.56 (inactive); in experiment [3], 16.8 (active); in [4], 3.67 (inactive); in experiment [5] it was -2.25 (inactive); in experiment [6], 0.402 (inactive); in experiment [7], 0.21. Also, the z-score in experiment [8] is 2.15 (inactive); in experiment [9] it was -1 (inactive); in experiment [10], -3.76; in [11], -3.88; in experiment [12] it was -0.522; in experiment [13], -5.06. Moreover, the z-score in [14] was -3.2; in experiment [15], -4.1; in experiment [16], -3.07; in [17], 0.983 (inactive); in [18] it was -1.24; in [19], -2.54. Moreover, in [20], the z-score was -2.45 (inactive). The compound further displayed a composite z-score in experiment [2] of -0.0876.
On to `[N-]=[N+]=NCc1ccccc1[C@H]1OC(c2ccc(OCCCO)cc2)=N[C@@]1(Cc1ccccc1)C(=O)N1CCOCC1`, for which the z-score in experiment [1] is -0.686 (inactive); in [3], 28.8 (active); in experiment [4] it was 25.7 (active); in experiment [5] it was 2.96 (inactive); in [6], 2.24 (inactive); in [7] it was 0.692. Also, the z-score was -0.0281 (inactive) in experiment [8]; 0.154 (inactive) in experiment [9]; -0.526 in experiment [10]; 0.281 in experiment [11]; 0.491 in experiment [12]; 0.556 in experiment [13]. Moreover, the z-score is -1.45 in experiment [14]; -1.11 in [15]; 0.213 in [16]; -1.67 (inactive) in experiment [17]; -0.887 in [18]; 0.35 in experiment [19]. The z-score in [20] is 1.56 (inactive). Besides, the composite z-score in [2] was determined as 0.321.
Take `C=CCNC(=O)[C@@H]1[C@H]2C(=O)O[C@H](c3ccccc3)[C@H](c3ccccc3)N2[C@H](c2ccccc2OCCO)[C@@]12C(=O)N(C(=O)OCCOC)c1ccc(C#CCCO)cc12`: the z-score in experiment [1] was -0.288 (inactive); in experiment [3], 2.62 (inactive); in experiment [4] it was 1.15 (inactive); in experiment [5], 0.123 (inactive); in experiment [6] it was 0.167 (inactive); in experiment [7], 0.568. Moreover, the z-score was 1.57 (inactive) in experiment [8]; 1.31 (inactive) in [9]; 0.165 in [10]; 0.614 in [11]; 0.393 in experiment [12]; 1.53 in experiment [13]. The z-score in experiment [14] is -0.02; in [15], -0.615; in experiment [16], -0.332; in experiment [17], 0.507 (inactive); in experiment [18], -0.868; in experiment [19] it was -1.46. In [20], the z-score is -0.0256 (inactive). In addition, the composite z-score in experiment [2] was found to be 0.209.
Regarding `C[C@H]1NC(=O)C([C@@H](C)OCc2ccccc2)NC(=O)[C@@]23C(=O)N[C@@H](Cc4ccccc4)C2[C@H](C)[C@@]2(C)O[C@H]2C3/C=C/C/C=C\CNC1=O` (stereo not given in full), the z-score in experiment [1] was -0.009 (inactive); in experiment [3], 1.88 (inactive); in [4], 0.58 (inactive); in [5], 0.761 (inactive); in experiment [6], 0.427 (inactive); in [7], -0.104. Further, the z-score was -0.118 (inactive) in experiment [8]; -1.16 (inactive) in [9]; -0.16 in [10]; 0.462 in experiment [11]; 1.44 in experiment [12]; 0.14 in experiment [13]. Also, the z-score was -0.0497 in experiment [14]; -0.23 in experiment [15]; 0.817 in [16]; 0.346 (inactive) in experiment [17]; 0.0911 in experiment [18]; 0.607 in experiment [19]. In experiment [20], the z-score was -0.214 (inactive). This compound gave a composite z-score in experiment [2] of -0.0501.
